These results are taken from PubChem BioAssay (NCATS).

Inconclusive results are not listed. Activity calls are given as the source filed them. Calls follow the shape of the dose curve; as a rule, active = well fitted curve in the direction sought with a large enough effect; inconclusive = small, poorly fitted or top-dose-only effect, or another doubt; inactive = no such curve, though single readings can be large; an effect the other way counts as inactive or inconclusive.

A short description of assay [1]: qHTS of pediatric cancer cell lines to identify multiple opportunities for drug repurposing: Primary screen for SJ-GBM2 cells (AID 1347091). Also: potency is read from the fitted curve at half-maximal effect. The gist of the method:
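Viability measured as metabolically active cells via CellTiter-Glo luminescence following 48 hours of compound exposure, 11-point dilutions in confirmatory testing. 500-1,000 cells/well plated 5 hours before dosing; controls were DMSO and 2.3 µM bortezomib.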

Assay [2] in a line: qHTS of pediatric cancer cell lines to identify multiple opportunities for drug repurposing: Primary screen for A673 cells (AID 1347092). Also: nearly all actives have a fitted effect of over 45% in size. Also: potency is read from the fitted curve at half-maximal effect. The method in brief:
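Cell viability of A673 measured by CellTiter-Glo ATP luminescence after 48 hours compound exposure. Dilution series spanned 0.78 nM to 46 µM (MIPE, 11-point) or 0.59 nM to 46 µM (NPC, 8-point); bortezomib 2.3 uM positive control.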

Assay [3] is described as follows: qHTS of pediatric cancer cell lines to identify multiple opportunities for drug repurposing: Primary screen for SK-N-MC cells (AID 1347093). Also: potency is read from the fitted curve at half-maximal effect. The gist of the method:
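Metabolically active cells were quantified by ATP-dependent luminescence (CellTiter-Glo, 15 min at room temperature) following 48 h treatment. Cells had been plated at 500-1,000 per well and settled for 5 h beforehand.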

The nature of assay [4]: qHTS of pediatric cancer cell lines to identify multiple opportunities for drug repurposing: Primary screen for NB-EBc1 cells (AID 1347095). Also: potency is read from the fitted curve at half-maximal effect. The gist of the method: (§1)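 Viability was measured as metabolically active cells after 48 hours of treatment, read by CellTiter-Glo luminescence. Compounds were tested at multiple final concentrations, giving concentration-response curves.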

Assay [5] is described as follows: qHTS of pediatric cancer cell lines to identify multiple opportunities for drug repurposing: Primary screen for U-2 OS cells (AID 1347096). Also: nearly all actives have a fitted effect of over 50% in size. Also: potency is read from the fitted curve at half-maximal effect. The method in brief: (§2)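 Viability after 48 h compound treatment at 37C, 500-1,000 cells/well, read as ATP luminescence with CellTiter-Glo. Primary screens used 11-point (MIPE, 0.78 nM-46 µM) or 8-point (NPC, 0.59 nM-46 µM) final concentrations; follow-up screens used 11-point dilutions.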

A short description of assay [6]: qHTS of pediatric cancer cell lines to identify multiple opportunities for drug repurposing: Primary screen for Saos-2 cells (AID 1347097). Also: nearly all actives have a fitted effect of over 40% in size. Also: potency is read from the fitted curve at half-maximal effect. The gist of the method:
as §1

The nature of assay [7]: qHTS of pediatric cancer cell lines to identify multiple opportunities for drug repurposing: Primary screen for SK-N-SH cells (AID 1347098). Also: nearly all actives have a fitted effect of over 65% in size. Also: potency is read from the fitted curve at half-maximal effect. The gist of the method: (§3)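 Cells (500-1,000/well) rested 5 h, then received compounds for 48 h; metabolically active cells were measured by CellTiter-Glo luminescence. Final concentrations spanned up to 46 µM (MIPE, 11-point) or 0.59 nM-46 µM (NPC, 8-point) in primary screens, 11-point in follow-ups.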

Assay [8] in a line: qHTS of pediatric cancer cell lines to identify multiple opportunities for drug repurposing: Primary screen for NB1643 cells (AID 1347099). Also: nearly all actives have a fitted effect of over 50% in size. Also: potency is read from the fitted curve at half-maximal effect. The gist of the method: as §1
A short description of assay [9]: qHTS of pediatric cancer cell lines to identify multiple opportunities for drug repurposing: Primary screen for Rh18 cells (AID 1347102). Also: nearly all actives have a fitted effect of over 65% in size. Also: potency is read from the fitted curve at half-maximal effect. The method in brief: as §2
A short description of assay [10]: qHTS of pediatric cancer cell lines to identify multiple opportunities for drug repurposing: Primary screen for OHS-50 cells (AID 1347103). Also: nearly all actives have a fitted effect of over 40% in size. Also: potency is read from the fitted curve at half-maximal effect. The method in brief: as §3
The nature of assay [11]: qHTS of pediatric cancer cell lines to identify multiple opportunities for drug repurposing: Primary screen for RD cells (AID 1347104). Also: nearly all actives have a fitted effect of over 55% in size. Also: potency is read from the fitted curve at half-maximal effect. The method in brief: as §1
Assay [12] in a line: qHTS of pediatric cancer cell lines to identify multiple opportunities for drug repurposing: Primary screen for control Hh wild type fibroblast cells (AID 1347106). Also: nearly all actives have a fitted effect of over 55% in size. Also: potency is read from the fitted curve at half-maximal effect. The gist of the method:
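Cells (500-1,000/well) in growth media were settled 5 h at 37 degrees C, then given compounds for 48 h. Viability was read as CellTiter-Glo luminescence. Primary runs used MIPE at 11 points (0.78 nM-46 µM) and NPC at 8 points (0.59 nM-46 µM); follow-ups used 11 points.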

Assay [13] can be described thus: qHTS of pediatric cancer cell lines to identify multiple opportunities for drug repurposing: Primary screen for Rh30 cells (AID 1347107). Also: series mostly up to about 46 µM; nearly all actives have a fitted effect of over 75% in size. The gist of the method: as §2
Assay [14] is described as follows: qHTS of pediatric cancer cell lines to identify multiple opportunities for drug repurposing: Primary screen for Rh41 cells (AID 1347108). Also: nearly all actives have a fitted effect of over 70% in size. Also: potency is read from the fitted curve at half-maximal effect. The method in brief:
as §1

Assay [15] is described as follows: qHTS of pediatric cancer cell lines to identify multiple opportunities for drug repurposing: Primary screen for BT-37 cells (AID 1347094). Also: potency is read from the fitted curve at half-maximal effect. The gist of the method: as §1
Assay [16] can be described thus: qHTS of pediatric cancer cell lines to identify multiple opportunities for drug repurposing: Primary screen for LAN-5 cells (AID 1347100). The gist of the method: as §2
The nature of assay [17]: qHTS of pediatric cancer cell lines to identify multiple opportunities for drug repurposing: Primary screen for BT-12 cells (AID 1347101). Also: nearly all actives have a fitted effect of over 25% in size. Also: potency is read from the fitted curve at half-maximal effect. The method in brief: as §3
Assay [18] in a line: qHTS of pediatric cancer cell lines to identify multiple opportunities for drug repurposing: Primary screen for MG 63 (6-TG R) cells (AID 1347105). Also: nearly all actives have a fitted effect of over 50% in size. Also: potency is read from the fitted curve at half-maximal effect. The gist of the method: as §1
Assay [19] can be described thus: qHTS of pediatric cancer cell lines to identify multiple opportunities for drug repurposing: Confirmatory screen for A673 cells (AID 1347110).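 Also: cells exposed to compound for 48 h before the viability read; nearly all actives have a fitted effect of over 65% in size.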 The method in brief: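 Viability was read as ATP luminescence (CellTiter-Glo) after 48 h of compound exposure at 37 C in A673 cells seeded at 500-1,000/well. Titrations reached 46 uM final, with 11 points in the confirmatory screen. Concentration-response curves were fitted directly.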

For `Oc1ccc2c3c1O[C@H]1[C@@H](O)C=C[C@H]4[C@@H](C2)NCC[C@@]341`, the Potency entry in assay [1], in [2], in assay [3], in assay [4], in assay [5] and in [6] was “inactive” throughout. In addition, the Potency entry in assay [7], in [8], in [9], in assay [10], in assay [11] and in assay [12] was “inactive” each time. Also, the Potency result in assay [13] and in assay [14] was “inactive” throughout.

Regarding `CCCCC(CC)COC(=O)c1ccccc1C(=O)OCC(CC)CCCC` (configuration not stated), the Potency result in assay [1], in assay [2], in [3], in assay [15], in assay [4] and in [5] was “inactive” in each case. In addition, the Potency entry in assay [8], in assay [16], in assay [17], in [9], in assay [10] and in assay [11] was “inactive” each time. Moreover, the Potency result in assay [13] and in assay [14] was “inactive” throughout.

With `CCOP(=O)(NC(C)C)Oc1ccc(SC)c(C)c1` (configuration not stated), the Potency result in [1], in assay [2], in assay [3], in assay [15], in assay [4] and in assay [5] was “inactive” in each case. Moreover, the Potency entry in assay [6], in [7], in [8], in assay [16], in assay [9] and in assay [11] was “inactive” in each case. The Potency result in [13] and in assay [14] was “inactive” in each case.

For `COC1=CC(C)=C[C@@H](C)[C@@H](O)[C@@H](C)CC(C)=CC=C[C@H](OC)[C@H]([C@@H](C)[C@@H](O)[C@H](C)[C@@]2(O)C[C@@H](O)[C@H](C)[C@@H](C(C)C)O2)OC1=O`, the Potency is 1 nM (active) in [1]; 3.7 nM (active) in [2]; 2.1 nM (active) in assay [3]; 3.4 nM (active) in [15]; 1 nM (active) in assay [4]; 37200 nM (active) in assay [5]. Moreover, the Potency in assay [6] was 29600 nM (active); in assay [7] it was 13.6 nM (active); in [8], 9.3 nM (active); in [17] it was 4.9 nM (active); in assay [9], 14800 nM (active); in assay [10], 1.4 nM (active). In addition, the Potency in [11] is 1 nM (active); in assay [18] it was 5.9 nM (active); in assay [12], 41.8 nM (active); in assay [14], 16600 nM (active). In addition, the Potency entry in assay [19] was “inactive”.

For `O=C(Nc1ccccc1-c1ccc(Cl)cc1)c1cccnc1Cl`, the Potency entry in assay [1], in assay [2], in assay [3], in [15], in [5] and in [6] was “inactive” each time. Also, the Potency result in [7], in assay [8], in assay [16], in assay [17], in [9] and in assay [11] was “inactive” each time. Further, the Potency result in assay [18], in assay [12], in assay [13] and in [14] was “inactive” each time.

Turning to `CSCC[C@@H](NC(=O)[C@@H](Cc1ccccc1)NC(=O)CNC(=O)CNC(=O)[C@@H](N)Cc1ccc(O)cc1)C(=O)O`, the Potency result in assay [1], in assay [2], in assay [3], in [15], in [4] and in assay [5] was “inactive” in each case. The Potency result in assay [6], in assay [7], in assay [8], in assay [16], in assay [17] and in [9] was “inactive” throughout. The Potency result in assay [10], in assay [11], in assay [12], in [13] and in assay [14] was “inactive” throughout.
